About 83,000 compounds went through this panel and 20% of them were active in at least one assay; those are over-represented in the sample as a whole.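 Values shown are percent growth following 48 h exposure of cells in 96-well plates to a single concentration of compound; below 10 was considered active.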 A number with no mark means an inactive call. Activity calls are given as the source filed them.
Experiments:
Test in all cases: NCI-60 one-dose screen, 48 h (100 = growth as untreated, 0 = no growth, -100 = all killed)
Conditions in all cases: 10 µM unless noted
[1] = system: SR leukemia
[2] = system: RPMI-8226 leukemia
[3] = system: OVCAR-8 ovarian
[4] = system: OVCAR-5 ovarian
[5] = system: OVCAR-4 ovarian
[6] = system: IGROV1 ovarian
[7] = system: OVCAR-3 ovarian
[8] = system: HS 578T breast
[9] = system: NCI/ADR-RES ovarian
[10] = system: SK-OV-3 ovarian

| SMILES | growth [1] | growth [2] | growth [3] | growth [4] | growth [5] | growth [6] | growth [7] | growth [8] | growth [9] | growth [10] |
| --- | --- | --- | --- | --- | --- | --- | --- | --- | --- | --- |
| O=C1OC(c2ccc(-c3ccccc3)cc2)=C/C1=C/c1c2ccccc2cc2ccccc12 | 81.2% | 85.3% | 97.6% | 83.7% | 95.7% | 101% | 97.9% | 89.8% | 96.5% | – |
| CCCCCCCCC/C(=N\NC(=O)c1ccncc1)c1ccc(O)c(O)c1O | 6.56% (active) | 27.1% | 13.8% | 48.6% | – | 24.9% | 25.6% | – | 7.59% (active) | 24.3% |
| COC1(OC)N=C(N)C2(C#N)C3(C(=O)Nc4ccccc43)C12C#N (stereo unspecified) | 6.82% (active) | 49.7% | 94.2% | 65.1% | 60% | 63.5% | 84% | 67.2% | 100% | – |
| CCCC(=O)NNc1[nH]c(-c2cc(OC)c(OC)c(OC)c2)cc1C(=O)OCC | 68.2% | 101% | 108% | 92.8% | 118% | 22.6% | 92.6% | 105% | 114% | – |
| C/C=C/C/C=C/[C@H](C)C[C@H](O)[C@@H]1C[C@@H]2O[C@H]2/C=C/[C@H](O)[C@@H](O)/C=C/C[C@H](C)CC(=O)O1 | 69.9% | 42.8% | 63.7% | 93.4% | 88.9% | 78.9% | 84.9% | 11% | 71.6% | – |
| O=C1CSC(c2ccccc2Cl)N1c1nnc(-c2ccncc2)o1 (stereo unspecified) | 96% | 86% | 103% | 94.1% | 97.8% | 89% | 108% | 109% | 92.3% | – |
| CCS(=O)(=O)OCCO[C@H]1Cc2cc3ccc(=O)oc3cc2OC1(C)C | 111% | 113% | 101% | 107% | 106% | 109% | 108% | 98% | 107% | – |
| COC(=O)[C@H](Cc1cn(C)cn1)NC(=O)[C@H](CC(=O)OCc1ccccc1)NC(=O)Nc1cc(C(F)(F)F)cc(C(F)(F)F)c1 | -46.4% [100 µM] (active) | -65.4% [100 µM] (active) | -77.4% [100 µM] (active) | -93.2% [100 µM] (active) | -78% [100 µM] (active) | -82.4% [100 µM] (active) | -99% [100 µM] (active) | – | -28.4% [100 µM] (active) | – |
| O=C(N/N=C\c1ccc(Cl)cc1)C(=O)N/N=C\c1ccc(Cl)cc1 | 90.7% | 95.7% | 102% | 105% | – | 88.7% | 123% | – | 104% | 92.4% |
| CC1(C)Oc2cc3oc(=O)ccc3cc2C[C@@H]1OCCOS(=O)(=O)c1ccc(C#N)cc1 | 107% | 91.9% | 92.7% | 97.9% | 88% | 100% | 96% | 89.7% | 96.1% | – |
| O=C(/C=C\c1ccc(NCc2ccc(C(=O)O)cc2)cc1)CCl | -12.1% (active) | 60.4% | 66.9% | 114% | 90.6% | 90.4% | 72.4% | – | 100% | – |
| C[C@H]1C[C@@H](n2cnc3c(N)nccc32)[C@H](O)[C@@H]1O | -54.1% (active) | 117% | 99% | 103% | 110% | 560% | 120% | 109% | 128% | – |
| O=C1/C(=C/c2ccc(Cl)cc2)CCC/C1=C\c1ccc(Cl)cc1 | 48.7% | -0.252% (active) | 68.9% | 96.7% | – | 62.6% | 55.8% | – | 87.2% | 88% |
| Cc1sc(NC(=O)c2ccc(C(C)(C)C)cc2)c(C(=O)O)c1C | 62.8% | 47.2% | 56.5% | 94% | – | 70.9% | 71.7% | – | 58.9% | 103% |
| O=c1[nH]c2cc(O)ccc2n2cc3c(F)cccc3c12 | 9.4% (active) | 46.2% | 24.6% | 43.8% | – | 16.9% | 30.3% | -26.1% (active) | 17.2% | -4.03% (active) |
| CCOC(=O)CSSCC(=O)OCC | 88.7% | 98.6% | 101% | 108% | – | 110% | 110% | – | 110% | 102% |
| CCCCCCCCCCCCCCCCNC(=S)N/N=C/c1ccc(OC)cc1 | 106% | 93.2% | 92.1% | – | 113% | 106% | 110% | 107% | 101% | 114% |
